In all, about 310,000 compounds went through this assay and about 14,000 (4.5%) showed an effect of 50% or more. Effects have a minus sign here. The sample as a whole holds a higher share of strong results than the screen did.
target: human ether-à-go-go-related gene (hERG) potassium channel (human, UniProt Q12809); test: primary screen, population patch clamp on CHO cells stably expressing hERG; higher = less effect of the substance
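Further: peak tail current of the secondary pulse compared with the same well before compound.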

Sequence of human ether-à-go-go-related gene (hERG) potassium channel (Q12809 whole entry, looked up): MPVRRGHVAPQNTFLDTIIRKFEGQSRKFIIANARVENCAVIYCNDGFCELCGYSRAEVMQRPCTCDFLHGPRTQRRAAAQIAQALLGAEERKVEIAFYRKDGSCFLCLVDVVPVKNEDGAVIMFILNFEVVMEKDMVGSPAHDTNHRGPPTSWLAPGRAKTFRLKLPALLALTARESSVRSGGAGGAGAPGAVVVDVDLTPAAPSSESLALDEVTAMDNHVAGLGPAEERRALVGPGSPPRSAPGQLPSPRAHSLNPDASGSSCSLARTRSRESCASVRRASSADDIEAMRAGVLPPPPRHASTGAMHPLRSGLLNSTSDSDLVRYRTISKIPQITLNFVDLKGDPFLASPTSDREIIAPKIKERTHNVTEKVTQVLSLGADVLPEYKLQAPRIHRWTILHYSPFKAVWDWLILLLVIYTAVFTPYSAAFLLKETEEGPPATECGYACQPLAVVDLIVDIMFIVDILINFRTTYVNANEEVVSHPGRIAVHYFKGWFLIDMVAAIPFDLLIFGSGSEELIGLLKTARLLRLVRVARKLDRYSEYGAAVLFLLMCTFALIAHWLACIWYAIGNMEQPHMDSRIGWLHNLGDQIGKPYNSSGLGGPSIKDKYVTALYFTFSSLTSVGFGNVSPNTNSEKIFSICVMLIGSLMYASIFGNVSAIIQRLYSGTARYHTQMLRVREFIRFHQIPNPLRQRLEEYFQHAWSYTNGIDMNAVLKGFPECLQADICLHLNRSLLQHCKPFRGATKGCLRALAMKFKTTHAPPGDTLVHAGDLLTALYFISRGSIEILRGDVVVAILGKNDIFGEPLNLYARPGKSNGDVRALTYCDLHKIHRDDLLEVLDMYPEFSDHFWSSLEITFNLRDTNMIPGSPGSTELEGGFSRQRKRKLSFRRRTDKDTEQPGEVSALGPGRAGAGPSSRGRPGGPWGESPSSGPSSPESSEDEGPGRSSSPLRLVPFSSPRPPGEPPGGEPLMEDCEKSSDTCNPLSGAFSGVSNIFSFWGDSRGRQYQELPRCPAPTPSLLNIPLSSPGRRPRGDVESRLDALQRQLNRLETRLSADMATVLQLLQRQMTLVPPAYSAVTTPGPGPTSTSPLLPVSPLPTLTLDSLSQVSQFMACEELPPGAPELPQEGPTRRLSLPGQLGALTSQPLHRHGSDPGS

Row | SMILES | hERG current change (%, negative = inhibition) at 10uM [%]
1 | CCCn1cnc2c(=S)nc(N)[nH]c21 | 16.3
2 | CCCCCn1c(N2CCC(Cc3ccccc3)CC2)nc2c1c(=O)[nH]c(=O)n2C | -11
3 | OC(CNCc1ccc(Cl)cc1)(c1ccccc1)c1ccc(F)cc1 (centres unmarked) | -4.52
4 | COc1ccccc1NC(=O)c1ccc(S(=O)(=O)N2CCCC2)cc1 | -20.3
5 | COc1cc(CNc2cccc(C(=O)O)c2)cc(Br)c1OCC(=O)NC(C)(C)C | 2.52
6 | C=C(C)C(=O)Nc1cccc(C2=NOC3(C2)C[C@@H](C(N)=O)N(C(=O)C(=C)C)C3)c1 (some centres unmarked) | 7.14
7 | COc1cccc(SCc2noc(C(=O)NCC3CCCO3)c2C(=O)O)c1 (centres unmarked) | 11.9
8 | CC(C)N(CC#CC(O)(c1ccccc1)c1ccccc1)C(C)C | -70.4
9 | CCOc1ccc(CC(=O)OCn2nnc3ccccc3c2=O)cc1 | 11.4
10 | Cc1ccc(S(=O)(=O)N2CCCCC2CCNC(=O)C(=O)NCCc2ccco2)cc1 (centres unmarked) | -33.1
11 | CCCCN(C(=O)c1ccco1)C1CCS(=O)(=O)C1 (centres unmarked) | 0.36
12 | CCC(=O)N1CCN(c2nc3ccc(Br)cc3s2)CC1 | -44.2
13 | O=C(NCc1ccc2c(c1)OCO2)C1CCN(S(=O)(=O)c2ccc(Br)s2)CC1 | -24
14 | CC(C)NC(=O)CN1C(=O)C(=O)c2ccccc21 | -9.78
15 | CC1CC(C)CN(CCCNC(=O)c2ccc(CS(=O)(=O)Cc3cccc(Cl)c3)o2)C1 (centres unmarked) | -69.1
16 | Cc1ccnc2nc(C(=O)OCCOc3cccc(Br)c3)nn12 | -27.9
17 | O=C(C1=C[C@H](C2CCCCC2)C[C@H](OCCCCO)O1)N1CCN(Cc2ccc3c(c2)OCO3)CC1 | -56.5
18 | CC12CCC(C/C1=N/O)C2(C)C (centres unmarked) | 6.85
19 | COc1cc(CN2CCC(CCC(=O)NC3CC3)CC2)cc(Cl)c1OC | -55.4
20 | COc1ccc(/C=C/CN2CCCC(CO)(Cc3cccc(Cl)c3)C2)cc1 (centres unmarked) | -50.8
21 | CC(C)CCN1CCN(Cc2cnc(-c3ccccc3)s2)CC1CCO (centres unmarked) | -56.6
22 | CCOc1ccc(S(=O)(=O)NNC(=S)Nc2ccc(Br)cc2)cc1 | 5.35
23 | CN(Cc1ccccc1)c1ccc(N2C(=O)CCCC2=O)cc1[N+](=O)[O-] | 6.5

Row | SMILES | hERG current change (%, negative = inhibition) at 10uM [%]
24 | O=C(Nc1nc2n(n1)C(c1ccc(Cl)cc1)CC(c1ccc(Cl)cc1)N2)c1ccco1 (centres unmarked) | -38.3
25 | Cc1ccc2c(CSc3nnnn3C)cc(=O)oc2c1 | -42.4
26 | O=C(N/C(=C\c1ccccc1Cl)C(=O)N1CCOCC1)c1ccc([N+](=O)[O-])cc1 | -66
27 | COc1cc(NC(=O)c2nccn2C)cc(C(=O)Nc2cccc(C(F)(F)F)c2)c1 | 5.31
28 | CC1SC(c2ccccc2)N(CC(O)c2ccc([N+](=O)[O-])cc2)C1=O (centres unmarked) | -80.6
29 | CCN1CCN(C2=C(NS(=O)(=O)c3ccc(NC(C)=O)cc3)C(=O)c3ccccc3C2=O)CC1 | 7.39
30 | CCc1nnc(NC(=O)CSc2nnc(C(C)NC(=O)c3ccccc3)n2C)s1 (centres unmarked) | 29.3
31 | O=C(Cn1ncc2c([nH]c3ccccc32)c1=O)Nc1ccc(CN2CCCCC2)cc1 | -65.8
32 | c1ccc(-n2nnnc2Oc2ccc(-n3ccnc3)cc2)cc1 | -54
33 | CCOC(=O)c1c(C)n(-c2ccccc2)c2ccc(O)c(CN(C)C)c12.Cl | -30.7
34 | Cc1cc(N2C(=O)CC(N3CCN(c4ccc(C(=O)c5cccs5)cc4)CC3)C2=O)no1 (centres unmarked) | -37.3
35 | COc1ccc(Cl)cc1NC(=O)CN(C)C(=O)c1cccc(-n2cnnn2)c1 | -53.6
36 | CCOC(=O)C1CCN(C(=O)C2CCCN(c3ncnc4c3nc3n4CCCCC3)C2)CC1 (centres unmarked) | -34.1
37 | O=C(COc1ccc(/C=N/NC(=O)c2cc3ccccc3o2)cc1Br)Nc1ccccc1 | 19.3
38 | COc1ccc(C(CNC(=O)c2cc3ccccc3cc2OC)N2CCCC2)cc1 (centres unmarked) | -67.5
39 | OCc1ccccc1SSc1ccccc1CO | 14.5
40 | CCCCCCn1c(SCCCC)nc2c1c(=O)[nH]c(=O)n2C | 1.97
41 | COc1ccc(-n2cnnc2SCC(=O)Nc2cccnc2Cl)cc1 | -18.7
42 | Cc1cccn2c(=O)nc(SCC(=O)N3CCC(C)CC3)nc12 | -39.5
43 | COc1cccc(C(=O)N2CCN(Cc3ccc(OC)cc3OC)CC2)c1.O=C(O)C(=O)O | -38.9
44 | CC1CCN(C(=O)CSc2nnc(-c3ccncc3)n2C)CC1 | 6.41
45 | CCCC1(c2ccccc2)NC(=O)N(CC(=O)N(C)Cc2c(F)cccc2Cl)C1=O (centres unmarked) | -2.69
46 | CC(=O)N1c2ccc(S(=O)(=O)NCCc3ccc(S(N)(=O)=O)cc3)cc2CC1C (centres unmarked) | 13

Row | SMILES | hERG current change (%, negative = inhibition) at 10uM [%]
47 | CCc1cc2ccccc2nc1Cl | 6.29
48 | COCCn1nnnc1C(c1ccccc1OC)N1CCN(c2ccccc2)CC1.Cl (centres unmarked) | -4.6
49 | O=C1CCN(Cc2ccccc2)CCN1[C@H](CO)Cc1ccccc1 | 14.5
50 | O=C(Cc1ccc(S(=O)(=O)N2CCCC2)s1)N1CCN(c2ccc(F)cc2)CC1 | -56.2
51 | Cc1cc(Br)ccc1OCCCCN1CCC(C)CC1.O=C(O)C(=O)O | -67.9
52 | Cc1ccccc1CN(c1ccc(C(=O)N/N=C/c2ccc(OCC(N)=O)cc2)cc1)S(C)(=O)=O | 5.85
53 | CCOCC(=O)Nc1ccc(S(=O)(=O)NCCc2ccccc2)cc1 | -22.9
54 | CN1CCN(CCOc2ccc(Cl)c(Cl)c2)CC1.O=C(O)C(=O)O | -22.3
55 | COc1ccccc1CN1C[C@@H]2C[C@@H](c3ccc(Cl)cc3)N3CCC[C@@]23C1=O | -44.1
56 | CC(CNC(=O)CCc1nnc2ccc(N3CCC4(CC3)OCCO4)nn12)c1ccccc1 (centres unmarked) | -0.296
57 | Cc1ccc(C(=O)N/C(=C/c2ccco2)C(=O)N2CCOCC2)cc1 | -12.7
58 | COc1cccc2c1C(CO)N1C(C#N)C3CC(C(=O)O)C(C1C2)N3C (centres unmarked) | 12.3
59 | COc1ccc(CCC(=O)N2CCN(C3CCCCC3)CC2)cc1 | -69.1
60 | CCOC(=O)c1[nH]ncc1CN1CCCC(C(=O)c2cccc(OC(C)C)c2)C1 (centres unmarked) | -42.1
61 | COc1ccc(C(=O)NNC(=O)CCn2nnc(-c3ccc(Cl)cc3)n2)cc1OC | 19
62 | CC(C)c1ccc2oc(=O)cc(CN3CCN(c4ccc(F)cc4)CC3)c2c1 | -2.26
63 | COc1ccc(OC)c(-n2c(CNC3CCN(Cc4ccccc4)CC3)nc3ccccc3c2=O)c1 | -76.6
64 | COc1ccc(OCc2cc(C(=O)N(C)CC3CCCCO3)no2)c(Cl)c1 (centres unmarked) | -17.4
65 | COCC(=O)Nc1nc2n(n1)C(c1ccccc1Cl)CC(c1ccc(OC)cc1)N2 (centres unmarked) | -18.6
66 | CCOc1cc2[nH]c(=S)n(CCCN(CC)CC)c(=O)c2cc1OCC | -29.6
67 | O=Cc1cn(CCC(=O)O)nc1-c1cc2ccccc2o1 | -5.41
68 | CCCCNC(=O)c1cc2c(=O)n3cccc(C)c3nc2n(Cc2ccncc2)c1=N | -75.1
69 | COC(=O)C(NNc1ccc(F)cc1)(NC(=O)c1ccccc1)C(F)(F)F (centres unmarked) | -3.67

Row | SMILES | hERG current change (%, negative = inhibition) at 10uM [%]
70 | CC(C)=CCCC1=CCC(/C=N/NC(N)=O)C(C)C1 (centres unmarked) | 9
71 | CCn1c(SCC(=O)Nc2ccc(NC(=O)c3ccco3)cc2)nnc1-c1cccs1 | 11.9
72 | O=C(c1ccco1)N1CCN(CC(O)COc2ccc(Br)cc2)CC1 (centres unmarked) | -72.6
73 | O=C(COC(=O)C1(c2ccc(Cl)cc2)CCCC1)N1CCc2ccccc21 | -1.16
74 | CCCCCC(=O)Nc1ccc(-c2cn3cccnc3n2)cc1 | 16.4
75 | Cc1c(C(=O)N2CCCCC2)nn(-c2ccc(Cl)cc2)c(=O)c1C#N | -17.5
76 | CCO[C@@H]1OC(C(=O)NCc2ccccc2)=C[C@H](c2ccccc2)[C@H]1CCCO | -18.7
77 | COc1ccc(Cn2c(=O)n(Cc3ccco3)c(=N)c3c4c(sc32)COC(C)(C)C4)cc1 | -15.9
78 | COc1ccccc1NC(=O)CCN1CCN(Cc2ccccc2)CC1 | -22.3
79 | COc1cccc(CN(C)Cc2nc3cc(C(F)(F)F)ccc3c(=O)[nH]2)c1 | -3.19
80 | COc1ccc2c(c1)[C@@H]1[C@H](CO2)[C@H](c2ccccc2)[C@]2(C)C(=O)NCC(=O)N12 | 4.48
81 | Cc1cccc(/C=N/N2CCN(c3ccccc3)CC2)c1 | -4.38
82 | CCN(CC(=O)N1CCCCCC1)S(=O)(=O)c1ccc(Cl)cc1 | -13.5
83 | C=CCNc1sc(C(=O)C(C)(C)C)c(N)c1C#N | 5.11
84 | COC(=O)c1ccc(Cl)c(NC(=O)CN(c2ccc3c(c2)OCO3)S(C)(=O)=O)c1 | 7.68
85 | CCOC(=O)N1CCN(Cc2nc3cc(NC(=O)CC)ccc3n2CC)CC1 | 9.4
86 | Cc1cccc(OCC(=O)NCCCNC(=O)c2ccc(C)nc2)c1 | 17.9
87 | O=C(CSc1nc2ncc(Cl)cc2[nH]1)Nc1cccc(F)c1 | 12.8
88 | COC(=O)c1cc2c(N)c(C(=O)c3ccc(Cl)cc3)sc2nc1C(OC)OC | -69.6
89 | O=c1nc2ccccc2c2n1CC(CN1CCN(c3cccc(Cl)c3)CC1)N2 (centres unmarked) | -63.3
